In PubChem BioAssay one finds composite z-score and z-score data, which are given here for six compounds.

Calls of active or inactive are those of the source.

A short description of assay [1]: binders of probe aFSTL3 on microarray, primary screen, stem cell growth factor project, biochemical, small-molecule microarray, fluorescence 635/667 (AID 1064).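 Note: measures binding of the biotinylated anti-FSTL3 antibody to printed compounds.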 Particulars: higher = more signal.
Assay [2] is described as follows: binders from COS7 lysate, DM2A8 probe, primary screen, torsin A project, cell lysate, small-molecule microarray, fluorescence 635/667 (AID 1065). Particulars: higher = more signal, COS7 lysate expressing mutant human TOR1A.
The nature of assay [3]: binders of probe aFGF2 on microarray, primary screen, stem cell growth factor project, biochemical, small-molecule microarray, fluorescence 635/667 (AID 1067).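 Note: measures binding of biotinylated aFGF2 protein to printed compounds on slides; z-score merges feature fluorescence and signal-to-noise across triplicate slides.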 Particulars: higher = more signal.
A short description of assay [4]: binders of probe aFGF10 on microarray, primary screen, stem cell growth factor project, biochemical, small-molecule microarray, fluorescence 635/667 (AID 1071).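 Note: score merges 667 nm spot intensity and signal to noise from triplicate slides.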 The settings on record: higher = more signal.
In assay [5] the target is Neurogenic locus notch homolog protein 2 (Homo sapiens) (UniProt Q04721). The assay is described as follows: Notch2 binders on small-molecule microarrays, primary screen, biochemical, small-molecule microarray, 635 nm fluorescence, stem cell growth factors (AID 1073). Particulars: Notch2 binding, higher = more signal.
The target in assay [6] is Pro-neuregulin-1, membrane-bound isoform (Homo sapiens) (UniProt Q02297). Kind of assay: NRG1 binders on small-molecule microarrays, primary screen, psychiatric disease protein project, biochemical, small-molecule microarray, fluorescence 635/667 (AID 1075).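 Note: score combines 667 nm spot fluorescence with signal to noise.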 Particulars: NRG1 binding, 635 nm fluorescence, higher = more signal.
Assay [7] relates to Neuregulin-1 EGF-like domain. The assay is described as follows: binders of neuregulin-1 EGF-like domain, primary screen, biochemical, small-molecule microarray, 635 nm fluorescence (AID 1081).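 Note: binding of the protein to compounds printed on small-molecule microarray slides.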 The settings on record: small-molecule microarray binding, higher = more signal.
Assay [8] can be described thus: FRG1 promoter luciferase signal modulators, primary screen, FRG1 inhibition for FSHD, cell-based, C2C12 myotubes, firefly/Renilla luciferase, luminescence (AID 1084). Particulars: higher = more signal, called active from +8 up or from −8 down.
Assay [9] is described as follows: binders of probe aFST on microarray, primary screen, stem cell growth factor project, biochemical, small-molecule microarray, fluorescence 635/667 (AID 1086).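 Note: score merges 667 nm fluorescence with signal-to-noise of each printed compound spot.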 Particulars: higher = more signal.
Assay [10] in a line: binders of probe aHhip on microarray, primary screen, stem cell growth factor project, biochemical, small-molecule microarray, fluorescence 635/667 (AID 1087).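 Note: score merges spot fluorescence at 667nm with spot signal to noise ratio.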 The settings on record: higher = more signal.
Assay [11] relates to PRMT1 (protein arginine N-methyltransferase 1). Kind of assay: PRMT1 binders on small-molecule microarrays, primary screen, biochemical, small-molecule microarray, 635 nm fluorescence (AID 1088).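 Note: binding of Prmt1 protein to compounds spotted on small-molecule microarray slides.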 The settings on record: small-molecule microarray binding, higher = more signal.
A short description of assay [12]: yeast growth modulation, basal conditions, primary screen, YJM789 clinical isolate, OD600, 24 h (AID 1089).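 Note: growth of clinical yeast isolate S. cerevisiae YJM 789 seeded 1000 cells per well; test concentration not given here.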 Particulars: S. cerevisiae YJM789 growth, higher = more signal, called active from +8 up or from −8 down.
Assay [13] in a line: fission yeast growth modulation, primary screen, strain 972, OD600, 24 h, no modulator (AID 1090).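 Note: basal condition with compound alone and no growth modifier present; test concentration not given here.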 Particulars: S. pombe 972 growth, higher = more signal, called active from +8 up or from −8 down.
Assay [14] can be described thus: S. cerevisiae growth modulation with rapamycin, primary screen, strain BY4716, OD600, 96 h (AID 1091). Note: test concentration not given here. The settings on record: higher = more signal, called active from +8 up or from −8 down.
The target of assay [15] is Torsin-1A-interacting protein 2 (Homo sapiens) (UniProt Q8NFQ8). Kind of assay: LULL1 binders on small-molecule microarray, primary screen, cell lysate, human LULL1 lysate, 635/667 nm fluorescence (AID 1092).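 Note: score merges per-feature 667 nm fluorescence with signal-to-noise.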 The settings on record: hLULL1 lysate binding, 635 nm fluorescence, higher = more signal.
Assay [16] is described as follows: E. coli growth modulation, two-sided OD650, primary screen, E. coli filamentation project, strain DRC41, 24 h (AID 1093).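 Note: MC1000 strain lacking acrAB efflux and sulA so SOS filamentation is blocked; test concentration not given here.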 Particulars: OD650, 24 h, higher = more signal, called active from +8 up or from −8 down.
Assay [17] in a line: small-molecule microarray binders of probe aLefty2, primary screen, biochemical, biotinylated probe, 635/667 nm fluorescence (AID 1094).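 Note: score merges spot fluorescence near 667 nm with spot signal-to-noise ratio.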 Particulars: higher = more signal.
Assay [18] relates to Noggin (protein binding on small-molecule microarray). Kind of assay: Noggin binders on small-molecule microarray, primary screen, biochemical, 635/667 nm fluorescence (AID 1095).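 Note: score merges 667 nm feature fluorescence with signal to noise over triplicate slides.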 Particulars: 635 nm fluorescence, higher = more signal.
Assay [19] addresses Neurogenic locus notch homolog protein 3 (Homo sapiens) (UniProt Q9UM47). Kind of assay: NOTCH3 binders on small-molecule microarray, primary screen, biochemical, 635/667 nm fluorescence (AID 1096). The settings on record: NOTCH3 binding, 635 nm fluorescence, higher = more signal.
The nature of assay [20]: small-molecule microarray binders of probe aEGFR, primary screen, biochemical, biotinylated probe, 635/667 nm fluorescence (AID 1097).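 Note: probe is a biotinylated anti-EGFR antibody binding compounds printed on slides; score combines fluorescence near 667 nm and signal to noise of each spot.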 Particulars: higher = more signal.

Sequence of Neurogenic locus notch homolog protein 3 (Homo sapiens) (Q9UM47 whole entry, looked up): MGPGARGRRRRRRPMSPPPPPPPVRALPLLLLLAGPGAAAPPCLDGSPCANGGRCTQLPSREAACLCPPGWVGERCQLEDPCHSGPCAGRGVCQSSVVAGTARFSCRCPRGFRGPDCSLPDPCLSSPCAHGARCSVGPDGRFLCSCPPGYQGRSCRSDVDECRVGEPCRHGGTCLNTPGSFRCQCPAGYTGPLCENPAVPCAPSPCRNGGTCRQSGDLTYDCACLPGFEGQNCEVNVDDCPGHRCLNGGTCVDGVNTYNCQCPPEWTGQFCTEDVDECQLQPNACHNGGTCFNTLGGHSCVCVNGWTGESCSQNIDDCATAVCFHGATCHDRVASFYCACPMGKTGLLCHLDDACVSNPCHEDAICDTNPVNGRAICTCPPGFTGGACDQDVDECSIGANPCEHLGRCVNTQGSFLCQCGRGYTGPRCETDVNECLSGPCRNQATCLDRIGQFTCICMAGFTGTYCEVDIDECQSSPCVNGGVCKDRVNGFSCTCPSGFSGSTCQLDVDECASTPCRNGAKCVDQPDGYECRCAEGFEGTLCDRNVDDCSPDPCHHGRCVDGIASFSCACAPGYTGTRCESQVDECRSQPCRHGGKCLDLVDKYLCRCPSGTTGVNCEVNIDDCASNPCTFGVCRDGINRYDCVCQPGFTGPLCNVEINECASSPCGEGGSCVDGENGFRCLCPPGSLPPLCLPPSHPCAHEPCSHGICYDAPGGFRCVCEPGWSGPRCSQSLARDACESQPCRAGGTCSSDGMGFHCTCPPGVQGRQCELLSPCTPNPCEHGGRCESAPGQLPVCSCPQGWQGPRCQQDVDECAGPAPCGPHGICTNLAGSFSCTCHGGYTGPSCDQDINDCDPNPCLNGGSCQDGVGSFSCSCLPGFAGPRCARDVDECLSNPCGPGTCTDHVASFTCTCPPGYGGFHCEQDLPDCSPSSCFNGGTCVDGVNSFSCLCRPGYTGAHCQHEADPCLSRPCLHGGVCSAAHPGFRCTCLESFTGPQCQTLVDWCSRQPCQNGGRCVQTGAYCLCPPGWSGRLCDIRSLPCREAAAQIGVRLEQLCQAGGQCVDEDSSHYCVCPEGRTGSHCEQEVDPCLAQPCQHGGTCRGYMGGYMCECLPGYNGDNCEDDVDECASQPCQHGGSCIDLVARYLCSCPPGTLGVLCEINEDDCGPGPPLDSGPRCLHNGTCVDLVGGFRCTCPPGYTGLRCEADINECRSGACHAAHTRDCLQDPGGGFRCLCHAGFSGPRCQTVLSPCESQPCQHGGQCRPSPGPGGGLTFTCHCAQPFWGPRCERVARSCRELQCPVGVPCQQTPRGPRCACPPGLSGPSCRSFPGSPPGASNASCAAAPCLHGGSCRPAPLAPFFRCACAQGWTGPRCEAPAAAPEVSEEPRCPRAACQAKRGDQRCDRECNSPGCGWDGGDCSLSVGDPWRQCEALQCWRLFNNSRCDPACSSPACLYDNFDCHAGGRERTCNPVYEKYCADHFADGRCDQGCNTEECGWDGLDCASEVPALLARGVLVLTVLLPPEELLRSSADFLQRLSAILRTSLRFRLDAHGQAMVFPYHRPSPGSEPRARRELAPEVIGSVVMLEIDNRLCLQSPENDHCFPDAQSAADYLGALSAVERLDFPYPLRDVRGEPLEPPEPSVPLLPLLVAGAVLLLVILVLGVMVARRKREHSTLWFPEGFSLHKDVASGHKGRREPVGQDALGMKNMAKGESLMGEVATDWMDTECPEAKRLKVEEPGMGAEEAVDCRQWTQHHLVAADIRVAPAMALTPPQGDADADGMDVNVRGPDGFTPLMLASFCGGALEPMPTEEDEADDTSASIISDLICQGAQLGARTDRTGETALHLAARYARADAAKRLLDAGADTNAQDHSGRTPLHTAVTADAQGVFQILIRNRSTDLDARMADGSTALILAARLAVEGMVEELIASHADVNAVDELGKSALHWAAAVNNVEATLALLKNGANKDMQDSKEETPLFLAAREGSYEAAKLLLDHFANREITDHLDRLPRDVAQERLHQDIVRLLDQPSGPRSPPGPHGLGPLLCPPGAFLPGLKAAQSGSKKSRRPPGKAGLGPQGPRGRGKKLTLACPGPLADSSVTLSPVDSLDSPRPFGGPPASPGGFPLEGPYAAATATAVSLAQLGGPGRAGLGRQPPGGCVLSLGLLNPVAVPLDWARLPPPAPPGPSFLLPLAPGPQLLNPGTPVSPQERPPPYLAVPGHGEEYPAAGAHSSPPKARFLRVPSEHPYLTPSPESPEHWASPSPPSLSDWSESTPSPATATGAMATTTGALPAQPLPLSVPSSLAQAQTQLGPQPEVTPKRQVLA
Sequence of Neurogenic locus notch homolog protein 2 (Homo sapiens) (Q04721 whole entry, looked up, canonical isoform): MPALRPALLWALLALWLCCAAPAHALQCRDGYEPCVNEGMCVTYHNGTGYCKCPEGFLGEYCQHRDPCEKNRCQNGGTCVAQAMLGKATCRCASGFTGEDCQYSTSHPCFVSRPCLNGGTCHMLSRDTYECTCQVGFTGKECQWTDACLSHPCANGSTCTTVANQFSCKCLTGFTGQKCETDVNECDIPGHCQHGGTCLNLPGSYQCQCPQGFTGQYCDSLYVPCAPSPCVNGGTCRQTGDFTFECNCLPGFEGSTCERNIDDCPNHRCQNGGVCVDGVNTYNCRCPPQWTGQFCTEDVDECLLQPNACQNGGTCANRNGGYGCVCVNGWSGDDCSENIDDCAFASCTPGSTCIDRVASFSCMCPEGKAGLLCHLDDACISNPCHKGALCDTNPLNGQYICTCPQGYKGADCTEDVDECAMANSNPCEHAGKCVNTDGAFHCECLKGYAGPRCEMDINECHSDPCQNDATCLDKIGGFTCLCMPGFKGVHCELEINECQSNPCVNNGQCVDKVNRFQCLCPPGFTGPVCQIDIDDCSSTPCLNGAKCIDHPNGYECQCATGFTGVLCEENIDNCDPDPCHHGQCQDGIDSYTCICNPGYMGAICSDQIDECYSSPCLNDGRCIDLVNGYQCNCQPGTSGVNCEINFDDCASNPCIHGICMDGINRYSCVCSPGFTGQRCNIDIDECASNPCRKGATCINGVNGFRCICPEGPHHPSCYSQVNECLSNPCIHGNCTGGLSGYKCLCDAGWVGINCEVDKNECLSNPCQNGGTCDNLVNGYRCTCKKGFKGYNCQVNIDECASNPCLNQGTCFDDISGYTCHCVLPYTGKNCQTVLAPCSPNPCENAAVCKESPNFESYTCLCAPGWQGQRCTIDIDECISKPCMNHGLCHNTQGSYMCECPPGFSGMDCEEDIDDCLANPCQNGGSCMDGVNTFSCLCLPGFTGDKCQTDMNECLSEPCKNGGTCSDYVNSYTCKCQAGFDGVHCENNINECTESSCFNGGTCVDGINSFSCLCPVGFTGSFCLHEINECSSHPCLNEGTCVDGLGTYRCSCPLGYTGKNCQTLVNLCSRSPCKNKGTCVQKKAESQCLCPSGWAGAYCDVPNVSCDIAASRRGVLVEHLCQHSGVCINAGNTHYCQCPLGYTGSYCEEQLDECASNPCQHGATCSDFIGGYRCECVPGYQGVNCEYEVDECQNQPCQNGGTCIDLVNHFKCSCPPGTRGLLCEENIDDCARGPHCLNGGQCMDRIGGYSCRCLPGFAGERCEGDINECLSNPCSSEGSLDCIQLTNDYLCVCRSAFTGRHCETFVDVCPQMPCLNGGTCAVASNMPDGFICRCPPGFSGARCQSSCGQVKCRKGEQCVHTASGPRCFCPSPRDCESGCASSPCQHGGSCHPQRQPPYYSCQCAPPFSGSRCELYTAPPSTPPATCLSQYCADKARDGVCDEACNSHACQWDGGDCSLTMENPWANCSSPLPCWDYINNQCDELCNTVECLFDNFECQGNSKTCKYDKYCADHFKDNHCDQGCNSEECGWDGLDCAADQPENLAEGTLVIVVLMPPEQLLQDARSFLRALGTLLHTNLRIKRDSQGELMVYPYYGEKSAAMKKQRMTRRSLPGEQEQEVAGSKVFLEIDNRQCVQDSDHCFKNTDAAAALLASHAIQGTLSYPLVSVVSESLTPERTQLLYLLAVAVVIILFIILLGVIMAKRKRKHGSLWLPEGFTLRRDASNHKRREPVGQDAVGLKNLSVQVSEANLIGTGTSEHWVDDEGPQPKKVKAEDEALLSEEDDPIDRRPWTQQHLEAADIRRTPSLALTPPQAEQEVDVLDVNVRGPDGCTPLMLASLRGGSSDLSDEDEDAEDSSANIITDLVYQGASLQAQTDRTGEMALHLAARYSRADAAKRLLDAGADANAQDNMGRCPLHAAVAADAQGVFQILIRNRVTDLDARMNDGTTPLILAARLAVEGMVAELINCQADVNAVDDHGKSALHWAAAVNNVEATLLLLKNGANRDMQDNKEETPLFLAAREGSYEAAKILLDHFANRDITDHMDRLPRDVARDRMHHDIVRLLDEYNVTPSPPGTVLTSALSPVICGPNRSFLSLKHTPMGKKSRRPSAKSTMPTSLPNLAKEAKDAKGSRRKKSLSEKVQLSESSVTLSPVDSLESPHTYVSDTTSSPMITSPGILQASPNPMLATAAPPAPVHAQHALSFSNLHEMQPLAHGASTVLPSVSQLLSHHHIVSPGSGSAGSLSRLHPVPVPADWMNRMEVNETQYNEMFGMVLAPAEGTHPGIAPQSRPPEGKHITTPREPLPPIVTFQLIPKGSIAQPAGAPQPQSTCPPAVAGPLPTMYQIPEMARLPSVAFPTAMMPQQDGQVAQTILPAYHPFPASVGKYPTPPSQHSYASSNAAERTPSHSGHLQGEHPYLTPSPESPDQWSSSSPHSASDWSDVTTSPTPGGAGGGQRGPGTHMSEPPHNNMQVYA

With `COc1cc2c(cc1OC)CN(C(=O)[C@@H]1[C@H]3C(=O)O[C@H](c4ccccc4)[C@H](c4ccccc4)N3[C@H](c3ccc(O)cc3)[C@@]13C(=O)Nc1ccc(C#CCNC(N)=O)cc13)CC2`, the composite z-score in [1] is -0.133; in assay [2], -0.121; in assay [3] it was -0.0616; in [4], 0.411; in assay [5], 0.578; in assay [6] it was 0.559. Also, the composite z-score in assay [7] is 0.544; in assay [9] it was 0.75; in assay [10] it was -0.0994; in assay [11] it was 0.666; in assay [15] it was 1.22; in [17] it was 0.0835. The figures for the composite z-score in assay [18], in assay [19] and in assay [20] were 1.03, 0.802 and -0.0455, respectively. In addition, the z-score was 0.238 (inactive) in [8]; 1.1 (inactive) in [12]; 1.27 (inactive) in assay [13]; 1.48 (inactive) in assay [14]; 0.364 (inactive) in assay [16].
As to `Cc1ccc(S[C@]2(C(=O)NCc3ccccc3)CC(=O)N(C3Cc4ccccc4C3)[C@@H]2c2ccc(CO)cc2I)cc1`, the composite z-score in [1] was -0.0093; in assay [2], 0.247; in assay [3], -0.123; in [4], -0.257; in assay [5] it was -0.312; in assay [6], 1.64. Moreover, the composite z-score is -0.185 in [7]; -0.134 in assay [9]; -0.246 in assay [10]; 1.19 in [11]; 2.11 in assay [15]; -0.165 in assay [17]. Besides, the composite z-score in assay [18] is -0.508; in [19], -0.288; in [20], -0.135. Moreover, the z-score in assay [8] was -1.73 (inactive); in assay [12], -2.5 (inactive); in [13] it was -1.73 (inactive); in [14], 0.199 (inactive); in assay [16], 3.17 (inactive).
Regarding `Cc1ccc(S[C@]2(C(=O)NCCN3CCOCC3)CC(=O)N(C3Cc4ccccc4C3)[C@@H]2c2ccc(CO)cc2)cc1`, the composite z-score in assay [1] is -0.108; in [2], 1.32; in [3], -0.0825; in assay [4] it was -0.168; in [5] it was -0.746; in [6] it was 1.72. Further, the composite z-score in assay [7] was 1.27; in assay [9] it was 0; in assay [10], -0.0994; in assay [11], 1.42; in [15] it was 2.77; in assay [17], -0.0928. Besides, the composite z-score in assay [18] was -1.11; in [19], -0.521; in assay [20] it was -0.222. The z-score in assay [8] was -0.611 (inactive); in assay [12] it was -0.432 (inactive); in [13], -0.291 (inactive); in [14], -0.0611 (inactive); in assay [16] it was 0.7 (inactive).
On to `O=C1C[C@@](C(=O)NCc2ccccc2)(c2ccc([N+](=O)[O-])cc2)[C@@H](c2ccc(CO)cc2I)N1C1CCCCC1`, for which the composite z-score in assay [1] is 1.95; in assay [2] it was 0.379; in assay [3] it was 0.347; in assay [4], 0.352; in assay [5], 1.08; in [6], 0.819. Besides, the composite z-score in assay [7] was found to be 1.29; in assay [9] it was 1.3; in [10], 0.368; in assay [11], 1.55; in [15], 2.38; in assay [17], 0.569. Further, the composite z-score in assay [18] was 0.924; in assay [19], 1.12; in assay [20], 0.695. In addition, the z-score in assay [8] is -0.524 (inactive); in assay [12] it was 1.2 (inactive); in assay [13] it was 0.856 (inactive); in [14] it was 3.33 (inactive); in [16], 1.04 (inactive).
Take `COC(=O)[C@@]1(Cc2ccccc2N=[N+]=[N-])N=C(c2ccc(OCCCO)cc2)O[C@H]1c1ccccc1`: the composite z-score in [1] was 0.135; in assay [2] it was 0.748; in [3], 0.0904; in [4], 0.264; in assay [5] it was 0.287; in assay [6], 1.5. Moreover, the composite z-score in assay [7] was 1.16; in assay [9] it was 0.0635; in [10] it was -0.0994; in assay [11], 1.14; in assay [15], 1.21; in assay [17] it was -0.0654. Further, the composite z-score is 0.314 in assay [18], 0.94 in assay [19] and -0.115 in assay [20]. In addition, the z-score was -2.33 (inactive) in assay [8]; -0.0982 (inactive) in assay [12]; -3 (inactive) in assay [13]; 23 (active) in [14]; 0.0111 (inactive) in [16].
Turning to `O=C1N(CCS(=O)(=O)c2ccccc2)Cc2ccccc2C[C@@]12COC(c1ccc(OCCCO)cc1)=N2`, the composite z-score in assay [1] was 0.965; in assay [2], 0.667; in assay [3], 0.212; in assay [4], 0.613; in assay [5], 1.45; in [6], 1.02. For the same compound, the composite z-score in assay [7] was 1.35; in [9], 1.58; in assay [10] it was -0.0459; in assay [11], 1.54; in assay [15], 3.04; in assay [17], 0.686. Further, the composite z-score in assay [18] stood at 0.982; in assay [19] it was 1.04; in assay [20], 0.285. Also, the z-score in assay [8] was 0.0674 (inactive); in assay [12], 0.978 (inactive); in assay [13], 0.381 (inactive); in assay [14], 3.45 (inactive); in assay [16], 0.937 (inactive).
